According to PubChem BioAssay (NCI):
This is part of a sample that, as a whole, favours compounds with a hit. Of some 83,000 tested, about 20% had one in any assay.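 Note: values are percent growth. 100 is the growth of untreated cells, values between 100 and 0 indicate rising inhibition; between -100 and 0 indicates cell death.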 A number with no mark means an inactive call. The source made the active and inactive calls.

What follows are compounds tested on SK-MEL-28 melanoma (assay: NCI-60 one-dose screen, 48 h (100 = growth as untreated, 0 = no growth, -100 = all killed)). Details: 10 µM.
Method: Growth inhibition of the SK-MEL-28 human tumor cell line is measured as a screen for anti-cancer activity. Cells are grown in 96 well plates and exposed to the test compound for 48 hours. Compounds are tested at a single concentration, which is 10^-5 M for most compounds. The reported endpoint is percent growth (GI% or GIPRCNT), where numbers from 0 - 100% represent growth inhibition, and numbers from -100% - 0 represent cell death. For example, a value of 40 represents 60% growth inhibition. A value of 0 means no net growth occurred over the course of the experiment. A value of -40 indicates 40% of cells at the beginning of the experiment died by the end of the experiment. A value of -100 means all cells are dead at the end of the experiment.
NCI-60 Human Tumor Cell Lines Screen was performed using the standard one-dose NCI protocol, which is described in more detail at https://dtp.cancer.gov/discovery_development/nci-60/default.htm.
Compounds with GIPRCNT values below 10 were considered active. Activity score was based on GIPRCNT using the following formula: […]
Score is 0 for GIPRCNT values of 100 or above, 50 for GIPRCNT values of 0, and 100 for GIPRCNT values of -100.

Row | Compound | growth
1 | CC[C@]12C=CCN3CC[C@@]4(c5ccc(OC)cc5N(C)[C@H]4[C@@](O)(C(=O)OC)[C@@H]1OC(=O)CCCC[P+](c1ccc(OC)cc1)(c1ccc(OC)cc1)c1ccc(OC)cc1)[C@@H]32 | -96.8% (active)
2 | O=C([Se]C1C=CCCC1)c1ccc(C(=O)[Se]C2C=CCCC2)s1 (stereo not given) | -79.4% (active)
3 | CC12OOC(C)(OO1)C2CCC(=O)NCCNc1ccnc2cc(Cl)ccc12 (stereo not given) | 104%
4 | O=C(/C=C/c1ccc(Cl)cc1Cl)c1nc2ccccc2n1Cc1ccc(Br)cc1 | 89.5%
5 | COc1cc2cc(C(=O)N3C[C@@H](CCl)c4c3cc(OC(=O)N3CCN(C)[C@@H]5CSSC[C@@H]53)c3ccccc43)[nH]c2c(OC)c1OC | -62.6% (active)
6 | CC(C)N=C([Se])NC(=O)c1cccs1 | 60.2%
7 | COc1cc(OC)c(S(=O)(=O)N(CCCl)CCCl)cc1C(=O)/C=C/c1cc(OC)c(OC)c(OC)c1 | -68.5% (active)
8 | CC[C@]12C=CCN3CC[C@@]4(c5ccc(OC)cc5N(C)[C@H]4[C@@](O)(C(=O)OC)[C@@H]1OC(=O)CCC[P+](c1ccc(F)cc1)(c1ccc(F)cc1)c1ccc(F)cc1)[C@@H]32 | -24.1% (active)
9 | COc1cc(OC)c(S(=O)(=O)N(CCCl)CCCl)cc1C(=O)/C=C/c1ccc(C)cc1 | 102%
10 | C=CC[Se]C(=O)c1cncc(C(=O)[Se]CC=C)c1 | -39% (active)
11 | Cc1ccc2[nH]c(=S)n(-c3ccc(F)cc3)c(=O)c2c1 | 101%
12 | COc1ccc(/C=C/C(=O)c2nc3ccccc3n2Cc2ccc(Br)cc2)cc1 | 85.9%
13 | CCC[Se]C(=O)c1ccc(C(=O)[Se]CCC)s1 | -62.9% (active)
14 | CC1=C(CCC=O)C2=C(C)C3(CC3)[C@@](C)(O)C(=O)C2=C1 | -99.3% (active)
15 | CC(C)N=C([Se])NC(=O)c1ccccc1 | -43.9% (active)
16 | COc1ccc(OC)c(/C=C/C(=O)c2nc3ccccc3n2Cc2ccc(F)cc2)c1 | -53% (active)
17 | O=C(/C=C/c1ccc(Cl)cc1)c1nc2ccccc2n1Cc1ccc(Br)cc1 | 80.1%
18 | O=C(NC([Se])=NC1CCCCC1)c1ccccc1 | 33.3%
19 | COC(=O)c1ccc(-n2cc(CCCN(CCNc3ccnc4cc(Cl)ccc34)C(=O)CCC(=O)O[C@@H]3O[C@@H]4OC5(C)CC[C@H]6[C@H](C)CC[C@@H]([C@H]3C)[C@@]46OO5)nn2)cc1 | 16.3%
20 | CC1=C(COCCOC(=O)c2ccc(S(=O)(=O)F)cc2)C2=C(C)C3(CC3)[C@@](C)(O)C(=O)C2=C1 | -63.6% (active)

Row | Compound | growth
21 | C#CC[Se]C(=O)c1ccc(C(=O)[Se]CC#C)s1 | 104%
22 | O=C(/C=C/c1ccc(Cl)cc1)c1nc2ccccc2n1Cc1ccc(F)cc1 | 38.9%
23 | O=C(NC([Se])=NC1CCCCC1)c1ccc2c(c1)OCO2 | 51.6%
24 | COC(=O)C[C@](O)(CCCC(C)C)C(=O)O[C@H]1C(OC)=C[C@@]23CCCN2CCc2cc4c(cc2[C@@H]13)OCO4 | -24.3% (active)
25 | C#CC[Se]C(=O)c1ccc2n[se]nc2c1 | 79.4%
26 | CC1=C(CCC=NNC(N)=O)C2=C(C)C3(CC3)[C@@](C)(O)C(=O)C2=C1 | -79.8% (active)
27 | O=C(/C=C/c1ccco1)c1nc2ccccc2n1Cc1ccc(Br)cc1 | 56.2%
28 | CC[C@]12C=CCN3CC[C@@]4(c5ccc(OC)cc5N(C)[C@H]4[C@@](O)(C(=O)OC)[C@@H]1OC(=O)CCCC[P+](c1ccc(C)cc1)(c1ccc(C)cc1)c1ccc(C)cc1)[C@@H]32 | -97.8% (active)
29 | C[C@H]1[C@H](OC(=O)CCC(=O)N(CCCc2cn(-c3ccc(CN4CCOCC4)cc3)nn2)CCNc2ccnc3cc(Cl)ccc23)O[C@@H]2OC3(C)CC[C@H]4[C@H](C)CC[C@@H]1[C@@]24OO3 | -69.3% (active)
30 | C[C@H]1[C@@H](Oc2ccc(-c3cn(-c4ccnc5cc(Cl)ccc45)nn3)cc2)O[C@@H]2OC3(C)CC[C@H]4[C@H](C)CC[C@@H]1[C@@]24OO3 | 33.3%
31 | N#C[Se]CC(=O)Nc1cccc(C(F)(F)F)c1 | -63.2% (active)
32 | C=CCN=C([Se])NC(=O)c1ccc2c(c1)OCO2 | 111%
33 | C[C@H]1[C@H](OC(=O)CCC(=O)N(CCCc2cn(-c3ccc([N+](=O)[O-])cc3)nn2)CCNc2ccnc3cc(Cl)ccc23)O[C@@H]2OC3(C)CC[C@H]4[C@H](C)CC[C@@H]1[C@@]24OO3 | 50.7%
34 | CC(C)C[C@H](NC(=O)CNC(=O)C[C@H]1O[C@@H]2OC3(C)CC[C@H]4[C@H](C)CC[C@@H]([C@H]1C)[C@@]24OO3)B(O)O | -38.5% (active)
35 | O=C(/C=C/c1cccc(Br)c1)c1nc2ccccc2n1Cc1ccc(F)cc1 | 50.6%
36 | C[C@H]1[C@H](OC(=O)CCC(=O)Nc2cnccn2)O[C@@H]2OC3(C)CC[C@H]4[C@H](C)CC[C@@H]1[C@@]24OO3 | 39.7%
37 | CC(=O)Oc1ccccc1C(=O)[Se]C(=NC(C)C)NC(C)C | -85.5% (active)
38 | C[C@H]1[C@@H](CC(=O)N[C@@H](Cc2coc3ccccc23)B(O)O)O[C@@H]2OC3(C)CC[C@H]4[C@H](C)CC[C@@H]1[C@@]24OO3 | -49.4% (active)
39 | COc1cc2cc(C(=O)N3C[C@@H](CCl)c4c3cc(OC(=O)N3CCN(C)[C@@H]5CSSC[C@H]53)c3ccccc43)[nH]c2c(OC)c1OC | -94.8% (active)
40 | CCOP(=O)(CC(F)(F)C(F)(F)F)OCC | -47.1% (active)
